# Compound activity (PubChem)
# PostGolgi ctrl: growth inhibition of yeast control strain, primary screen, counter-screen for post-Golgi transport modulator project. inhibition, % at 10 µM. AID 738, 2007. efflux-deficient yeast background strain, growth absorbance A615, 16 h. 5% of 98,000 active
# PostGolgi yeast: phenotypic screen on post-Golgi transport, primary screen; post-Golgi transport phenotypic cell assay; inhibition, % at 10 µM; 0.9% of 98,000 active; AID 739, 2007;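 also: yeast cells grown in 1536-well plates; yeast grown about 18 h at 30C before absorbance read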
# CYP2C9 activ: human CYP2C9 activators, primary screen, biochemical, luminescence; Cytochrome P450 2C9 (Homo sapiens), P11712; activation factor at 5 µM; recombinant CYP2C9, luciferin-H conversion; active compounds read high; factor 1 = untreated enzyme, 0 = blocked; AID 1024, 2008; 1.4% of 96,000 active;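 active = activation factor of 2 or more for CYP2C9 at a 5 µM dose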
# CYP2C9 inh: blockers of cytochrome P450 2C9 activity – biochemical, luminescence, ADME assay, primary screen; CYP2C9 Supersomes, luciferin-H conversion; 20% of 96,000 active; P11712; inhibition, % at 5 µM;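 active = blocking of liver enzyme CYP2C9 beyond about 50% at 5 µM, limit read from the data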
# CYP2C19 activ: human CYP2C19 activators, primary screen, biochemical, luminescence; Cytochrome P450 2C19 (Homo sapiens), P33261; activation factor at 5 µM; AID 1025, 2008; recombinant CYP2C19, luciferin-H EGE luminescence; active compounds read high; 0 = fully inhibited enzyme, 1 = untreated enzyme; 96,000 tested, under 10 active;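 active = activation factor of at least 2 at 5 µM in the primary screen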
# Target sequence (P33261 whole entry, looked up): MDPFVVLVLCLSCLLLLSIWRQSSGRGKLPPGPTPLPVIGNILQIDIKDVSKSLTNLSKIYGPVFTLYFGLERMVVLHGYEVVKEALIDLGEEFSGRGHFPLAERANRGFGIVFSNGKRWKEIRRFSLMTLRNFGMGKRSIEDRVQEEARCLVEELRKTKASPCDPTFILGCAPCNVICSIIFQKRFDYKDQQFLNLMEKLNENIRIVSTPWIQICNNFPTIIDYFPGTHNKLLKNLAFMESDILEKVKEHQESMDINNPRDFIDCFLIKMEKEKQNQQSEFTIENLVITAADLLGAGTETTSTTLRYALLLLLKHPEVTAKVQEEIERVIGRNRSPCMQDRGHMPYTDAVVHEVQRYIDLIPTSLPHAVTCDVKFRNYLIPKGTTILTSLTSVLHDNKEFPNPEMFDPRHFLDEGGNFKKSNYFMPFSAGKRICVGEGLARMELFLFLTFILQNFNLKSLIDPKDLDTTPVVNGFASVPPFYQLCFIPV
# CYP2C19 inhib: blockers of cytochrome P450 2C19 activity – biochemical, luminescence, ADME assay, primary screen; P33261; CYP2C19 Supersomes, luciferin-H EGE luminescence, 30 min; inhibition, % at 5 µM; 21% of 96,000 active;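 active = CYP2C19 inhibition above a set limit at 5 µM in the primary screen, cut at about 50% in these data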
# A number is an active result; – = inactive; · = not tested or not shown. Shown are actives, neighbours in structure and some others; about 32% of the full set was active somewhere. Rule as the data show it, unless noted: active = inhibition above about 30%; inactive = the rest.
SMILES,PostGolgi ctrl,PostGolgi yeast,CYP2C9 activ,CYP2C9 inh,CYP2C19 activ,CYP2C19 inhib
CC(C)(C)c1[nH]nc2c1C(c1ccncc1)C(C#N)=C(N)O2 (configuration not stated),–,–,–,72,–,60
O=C(c1ccco1)N1CCN(CC2CC3C=CC2C3)CC1 (configuration not stated),–,–,–,–,–,–
O=[N+]([O-])c1ccc2c(c1)C(O)n1nc(-c3ccc(Cl)cc3Cl)nc1S2 (configuration not stated),–,–,–,–,–,–
O=C(NC(=S)N1CCCc2ccccc21)c1ccccc1,–,–,–,–,–,51
O=C(c1ccco1)N(Cc1cc2ccccc2[nH]c1=O)C1CCCCC1,–,–,–,54.0,–,–
O=C(OCc1cn(-c2ccc(Cl)cc2)nn1)c1ccccc1,–,–,–,–,–,–
CCOc1ccc2sc(NS(=O)(=O)c3ccc(OC)c(OC)c3)nc2c1,–,–,–,92,–,–
O=C(CSc1nc2cc(S(=O)(=O)N3CCOCC3)ccc2o1)NC1CCCc2ccccc21 (configuration not stated),–,–,–,60.3,–,73.7
CCOC(=O)c1c(C)oc2cc(Br)c(OC(C)C(=O)OCC)cc12 (configuration not stated),–,–,–,91,–,94
N#Cc1c(NC(=O)Cn2cnc3ccccc3c2=O)oc(-c2ccccc2)c1-c1ccccc1,–,–,–,83,–,–
CN1c2ccccc2N(C)C1c1ccc2c(c1)OCO2,–,–,–,–,–,–
C/C(=N\N=C(/N)SC1CC(=O)N(c2cccc(Cl)c2)C1=O)c1cccs1 (configuration not stated),–,–,–,60.7,–,–
COc1cc(CNCCSc2nnnn2C)cc(OC)c1OC,–,–,–,–,–,56.7
CCN(CCC(=O)Nc1ccc(Br)c(C)c1)Cc1ccccc1,–,–,–,64,–,–
O=C(C1CCCN(Cc2cccs2)C1)N1CCCCCC1 (configuration not stated),–,–,–,–,–,–
O=C(CNC(=O)Cn1ccc2ccccc2c1=O)NCCCN1CCN(c2cccc(Cl)c2)CC1,–,–,–,–,–,–
COc1cccc(NC(=O)c2ccncc2)c1,–,–,–,–,–,–
O=C1CN(Cc2ccccc2)C(=NCc2ccco2)S1,–,–,–,97,–,90
S=C(Nc1ccc(N2CCOCC2)cc1)Nc1ccc2nc(-c3ccco3)c(-c3ccco3)nc2c1,–,–,–,–,–,–
CC(C)OC(=O)c1ccc(NC(=O)C2C3CC4OC(=O)C2C4C3)cc1 (configuration not stated),–,–,·,·,·,·
O=C(Cc1cccs1)N1CCC(c2nc3c(nnn3Cc3ccc(F)cc3)c(=O)[nH]2)CC1,–,–,–,95.6,–,–
COc1cc(CN2C(=O)C(NC(=O)c3ccco3)(C(F)(F)F)C3=C2CC(C)(C)CC3=O)cc(OC)c1 (configuration not stated),–,–,–,60,–,–
O=C(Cc1cccs1)Nc1nnc(Cc2ccc(F)cc2)s1,–,–,–,–,–,–
COCCn1c(SC)nnc1-c1c[nH]c2ccccc12,–,–,–,–,–,52
COc1ccc(N2C(=O)CCC(C(=O)NCc3ccccn3)C2c2ccc(F)cc2)cc1 (configuration not stated),–,–,–,–,–,–
SMILES,PostGolgi ctrl,PostGolgi yeast,CYP2C9 activ,CYP2C9 inh,CYP2C19 activ,CYP2C19 inhib
Fc1cccc(Cl)c1CNCc1ccccc1Cl,–,–,–,–,–,85.5
Cc1nc2ccc(NC(=O)NCCCO)cc2s1,–,–,–,–,–,–
CCCCOC(=O)NC(NCC(O)c1ccccc1)(C(F)(F)F)C(F)(F)F (configuration not stated),–,–,–,78,–,91
CCOC(=O)C1(O)CSc2nc3sc(C(=O)O)c(C)c3c(=O)n21 (configuration not stated),–,–,–,–,–,–
O=C(NNC(=O)c1cccnc1)Nc1ccc(Cl)c(Cl)c1,–,–,–,–,–,–
CC(C)Oc1ccc(C(=O)N2CCCc3ccccc32)cc1,30.9,–,–,–,–,96.9
O=C(NC1=NCCS1)C1CC2CCC1C2 (configuration not stated),–,–,–,–,–,–
CCOC(=O)N1CCN(S(=O)(=O)c2ccc(OCC(=O)OC)c(Cl)c2)CC1,–,–,–,–,–,–
O=C1NC2NC(=O)N(C(Cc3ccccc3)C(=O)O)C2N1 (configuration not stated),–,–,–,–,–,–
Cc1ccc(SCC(=O)NC(=O)NCc2ccco2)cc1C,–,–,–,–,–,–
O=C(c1cc2ccccc2oc1=O)N(Cc1cccs1)C1CCS(=O)(=O)C1 (configuration not stated),–,–,–,–,–,–
CCOC(=O)N1CCC(Nc2ncnc3c2cnn3-c2ccc(C)cc2C)CC1,–,–,–,57.7,–,–
Cc1ccc(C)c(NC(=O)c2ccc[n+](Cc3ccc([N+](=O)[O-])cc3)c2)c1,–,–,–,–,–,–
CC(=O)c1cccc(NS(=O)(=O)N(C)C)c1,–,–,–,–,–,–
Nc1nnc(CC(=O)NCc2ccccc2)s1,–,–,–,–,–,–
COc1ccc(N2C(=O)CSC23C(=O)N2c4c(cccc43)C(C)=CC2(C)C)cc1 (configuration not stated),32,–,–,80,–,98
O=C(Nc1cccc(Cl)c1)N1CCN(C/C=C/c2ccccc2)CC1,–,40,–,62,–,–
N#Cc1ccc(N2CCCC2C(=O)O)c([N+](=O)[O-])c1 (configuration not stated),–,–,–,–,–,–
CCOC(=O)c1ccc(NC(=O)COc2ccc(S(=O)(=O)NC(C)C)cc2)cc1,–,–,–,–,–,–
CCOC(=O)c1cc(CC)sc1NC(=O)COC,–,–,–,84,–,–
Cc1nc2nc(SCC(=O)NCc3ccco3)nn2c(C)c1Cc1c(F)cccc1Cl,–,–,–,88.5,–,–
COc1ccc(/C=C/C(=O)c2ccccc2)cc1COc1ccccc1F,–,–,–,74.5,–,–
COCCCNc1c2c3c(cccc3[nH]c1=O)C(=O)c1ccccc1-2,–,–,–,61,–,–
CCOc1ccc(S(=O)(=O)N(C)c2ccc(OCC(=O)Nc3ccc4[nH]c(=O)[nH]c4c3)cc2)cc1,–,–,–,78,–,–
CCC(=O)Nc1nc(=S)ss1,–,–,–,99,–,–
O=C(Nc1ccccc1-c1ccccc1)C1CCCN(c2ncccn2)C1 (configuration not stated),–,–,–,51.1,–,73.0
CCOC(=O)N1CCN(C(=O)CN(c2ccc3c(c2)OCO3)S(C)(=O)=O)CC1,–,–,–,–,–,–
CCOC(=O)NC(NCC(O)c1ccccc1)(C(F)(F)F)C(F)(F)F (configuration not stated),–,–,–,–,–,65
CCc1nc(C)cn1S(=O)(=O)c1cc(C)c(OC)c(C)c1C,–,–,–,–,–,62
